# Measured values taken from PMC11006913.
# Residue numbers refer to the chain shown, from its start.
# Experiments:
# Assay in all cases: PBM; 200 nM protein, PBS
# Settings in all cases: dsDNA, one strand shown
# [1] = target: SHOX (Homo sapiens, UniProt O15266 103-189)
# [2] = target: ALX4 (Homo sapiens, UniProt Q9H161 200-286)
# [3] = target: ALX4 (Homo sapiens, UniProt Q9H161 200-286, Q225E)
# [4] = target: T1, PAX4 (Homo sapiens, UniProt O43316 9-242)
# T1 sequence: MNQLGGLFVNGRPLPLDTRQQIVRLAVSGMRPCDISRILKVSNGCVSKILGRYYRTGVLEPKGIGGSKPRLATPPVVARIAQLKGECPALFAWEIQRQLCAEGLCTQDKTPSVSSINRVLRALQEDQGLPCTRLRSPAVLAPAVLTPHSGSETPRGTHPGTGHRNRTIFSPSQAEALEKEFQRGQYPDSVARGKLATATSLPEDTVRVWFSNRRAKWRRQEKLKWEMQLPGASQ
# [5] = target: T2, PAX4 (Homo sapiens, UniProt O43316 9-242, R200Q)
# T2 sequence: T1 sequence with R192Q
# [6] = target: T3, PAX4 (Homo sapiens, UniProt O43316 9-242, F177V)
# T3 sequence: T1 sequence with F169V
# [7] = target: T4, PAX4 (Homo sapiens, UniProt O43316 9-242, R227W)
# T4 sequence: T1 sequence with R219W
# [8] = target: ALX1 (Homo sapiens, UniProt Q15699 118-204, L144V)
# Sequence of ALX1 (Homo sapiens, UniProt Q15699 118-204, L144V) (Q15699 118-204 L144V): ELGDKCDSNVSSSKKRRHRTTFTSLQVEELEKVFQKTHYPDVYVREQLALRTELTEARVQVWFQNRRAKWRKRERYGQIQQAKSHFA
# [9] = target: ALX1 (Homo sapiens, UniProt Q15699 118-204, L144R)
# Sequence of ALX1 (Homo sapiens, UniProt Q15699 118-204, L144R) (Q15699 118-204 L144R): as the sequence (Q15699 118-204 L144V) above, with V27R counted along it
# [10] = target: ALX1 (Homo sapiens, UniProt Q15699 118-204)
# Sequence of ALX1 (Homo sapiens, UniProt Q15699 118-204) (Q15699 118-204): as the sequence (Q15699 118-204 L144V) above, with V27L counted along it
# [11] = target: PRRX1 (Homo sapiens, UniProt P54821 80-166, F113S)
# Sequence of PRRX1 (Homo sapiens, UniProt P54821 80-166, F113S) (P54821 80-166 F113S): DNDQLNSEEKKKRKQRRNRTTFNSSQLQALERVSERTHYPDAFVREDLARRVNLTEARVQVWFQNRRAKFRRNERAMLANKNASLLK
# [12] = target: ALX3 (Homo sapiens, UniProt O95076 139-225, N203Q)
# Sequence of ALX3 (Homo sapiens, UniProt O95076 139-225, N203Q) (O95076 139-225 N203Q): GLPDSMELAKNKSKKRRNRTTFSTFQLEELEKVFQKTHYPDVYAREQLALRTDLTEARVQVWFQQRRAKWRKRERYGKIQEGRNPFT
# [13] = target: ALX3 (Homo sapiens, UniProt O95076 139-225)
# Sequence of ALX3 (Homo sapiens, UniProt O95076 139-225) (O95076 139-225): as the sequence (O95076 139-225 N203Q) above, with Q65N counted along it
# [14] = target: ALX3 (Homo sapiens, UniProt O95076 139-225, L168Q)
# Sequence of ALX3 (Homo sapiens, UniProt O95076 139-225, L168Q) (O95076 139-225 L168Q): as the sequence (O95076 139-225 N203Q) above, with L30Q, Q65N counted along it
# [15] = target: ALX3 (Homo sapiens, UniProt O95076 139-225, L168V)
# Sequence of ALX3 (Homo sapiens, UniProt O95076 139-225, L168V) (O95076 139-225 L168V): as the sequence (O95076 139-225 N203Q) above, with L30V, Q65N counted along it
# [16] = target: ALX3 (Homo sapiens, UniProt O95076 139-225, N203S)
# Sequence of ALX3 (Homo sapiens, UniProt O95076 139-225, N203S) (O95076 139-225 N203S): as the sequence (O95076 139-225 N203Q) above, with Q65S counted along it
# [17] = target: PRRX1 (Homo sapiens, UniProt P54821 80-166)
# Sequence of PRRX1 (Homo sapiens, UniProt P54821 80-166) (P54821 80-166): as the sequence (P54821 80-166 F113S) above, with S34F counted along it
# [18] = target: MSX2 (Homo sapiens, UniProt P35548 130-214, R199I)
# Sequence of MSX2 (Homo sapiens, UniProt P35548 130-214, R199I) (P35548 130-214 R199I): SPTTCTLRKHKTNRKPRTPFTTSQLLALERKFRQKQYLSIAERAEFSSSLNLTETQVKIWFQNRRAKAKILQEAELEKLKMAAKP
# [19] = target: MSX2 (Homo sapiens, UniProt P35548 130-214)
# Sequence of MSX2 (Homo sapiens, UniProt P35548 130-214) (P35548 130-214): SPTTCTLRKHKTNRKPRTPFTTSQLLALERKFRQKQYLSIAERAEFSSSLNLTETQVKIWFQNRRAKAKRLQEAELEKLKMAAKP
# [20] = target: MSX2 (Homo sapiens, UniProt P35548 130-214, F161Y)
# Sequence of MSX2 (Homo sapiens, UniProt P35548 130-214, F161Y) (P35548 130-214 F161Y): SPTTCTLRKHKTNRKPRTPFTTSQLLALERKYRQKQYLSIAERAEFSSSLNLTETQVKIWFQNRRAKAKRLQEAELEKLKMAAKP
# Sequence of ALX4 (Homo sapiens, UniProt Q9H161 200-286, Q225E) (Q9H161 200-286 Q225E): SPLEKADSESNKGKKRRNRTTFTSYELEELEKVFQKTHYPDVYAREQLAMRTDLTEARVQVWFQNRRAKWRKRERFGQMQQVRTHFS
# Sequence of ALX4 (Homo sapiens, UniProt Q9H161 200-286) (Q9H161 200-286): as the sequence (Q9H161 200-286 Q225E) above, with E26Q counted along it
# Sequence of SHOX (O15266 103-189): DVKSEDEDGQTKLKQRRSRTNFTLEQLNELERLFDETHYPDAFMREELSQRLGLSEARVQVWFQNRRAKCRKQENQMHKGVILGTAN
sequence,measurement,setting,value
CCGCAAGG,binding signal,[1],"7.17 upbm affinity estimate (log intensity, higher = more binding, comparable within an allelic series)"
AGCCTGGG,binding signal,[1],"7.06 upbm affinity estimate (log intensity, higher = more binding, comparable within an allelic series)"
same,binding signal,[2],"7.98 upbm affinity estimate (log intensity, higher = more binding, comparable within an allelic series)"
same,binding signal,[3],"8.23 upbm affinity estimate (log intensity, higher = more binding, comparable within an allelic series)"
CGTCCCGC,binding signal,[2],"8 upbm affinity estimate (log intensity, higher = more binding, comparable within an allelic series)"
same,binding signal,[4],"9.17 upbm affinity estimate (log intensity, higher = more binding, comparable within an allelic series)"
same,binding signal,[3],"8.06 upbm affinity estimate (log intensity, higher = more binding, comparable within an allelic series)"
same,binding signal,[5],"9.15 upbm affinity estimate (log intensity, higher = more binding, comparable within an allelic series)"
same,binding signal,[6],"9.15 upbm affinity estimate (log intensity, higher = more binding, comparable within an allelic series)"
same,binding signal,[7],"9.22 upbm affinity estimate (log intensity, higher = more binding, comparable within an allelic series)"
CGCAGGCG,binding signal,[1],"7.28 upbm affinity estimate (log intensity, higher = more binding, comparable within an allelic series)"
same,binding signal,[8],"6.44 upbm affinity estimate (log intensity, higher = more binding, comparable within an allelic series)"
same,binding signal,[9],"6.71 upbm affinity estimate (log intensity, higher = more binding, comparable within an allelic series)"
same,binding signal,[10],"6.49 upbm affinity estimate (log intensity, higher = more binding, comparable within an allelic series)"
TAAATTAA,binding signal,[1],"11.8 upbm affinity estimate (log intensity, higher = more binding, comparable within an allelic series)"
same,binding signal,[2],"13.9 upbm affinity estimate (log intensity, higher = more binding, comparable within an allelic series)"
same,binding signal,[11],"11.2 upbm affinity estimate (log intensity, higher = more binding, comparable within an allelic series)"
same,binding signal,[4],"12.3 upbm affinity estimate (log intensity, higher = more binding, comparable within an allelic series)"
same,binding signal,[3],"13.1 upbm affinity estimate (log intensity, higher = more binding, comparable within an allelic series)"
same,binding signal,[8],"11.8 upbm affinity estimate (log intensity, higher = more binding, comparable within an allelic series)"
same,binding signal,[12],"8.53 upbm affinity estimate (log intensity, higher = more binding, comparable within an allelic series)"
same,binding signal,[5],"12 upbm affinity estimate (log intensity, higher = more binding, comparable within an allelic series)"
same,binding signal,[9],"11.5 upbm affinity estimate (log intensity, higher = more binding, comparable within an allelic series)"
same,binding signal,[6],"10.6 upbm affinity estimate (log intensity, higher = more binding, comparable within an allelic series)"
same,binding signal,[13],"12.4 upbm affinity estimate (log intensity, higher = more binding, comparable within an allelic series)"
same,binding signal,[14],"10.4 upbm affinity estimate (log intensity, higher = more binding, comparable within an allelic series)"
same,binding signal,[15],"9.89 upbm affinity estimate (log intensity, higher = more binding, comparable within an allelic series)"
same,binding signal,[7],"11 upbm affinity estimate (log intensity, higher = more binding, comparable within an allelic series)"
same,binding signal,[10],"12.4 upbm affinity estimate (log intensity, higher = more binding, comparable within an allelic series)"
same,binding signal,[16],"8.68 upbm affinity estimate (log intensity, higher = more binding, comparable within an allelic series)"
same,binding signal,[17],"13.4 upbm affinity estimate (log intensity, higher = more binding, comparable within an allelic series)"
CGGCGAGC,binding signal,[1],"7.05 upbm affinity estimate (log intensity, higher = more binding, comparable within an allelic series)"
GACTGGCC,binding signal,[1],"7.34 upbm affinity estimate (log intensity, higher = more binding, comparable within an allelic series)"
same,binding signal,[12],"7.82 upbm affinity estimate (log intensity, higher = more binding, comparable within an allelic series)"
same,binding signal,[13],"7.84 upbm affinity estimate (log intensity, higher = more binding, comparable within an allelic series)"
same,binding signal,[14],"7.72 upbm affinity estimate (log intensity, higher = more binding, comparable within an allelic series)"
same,binding signal,[15],"7.77 upbm affinity estimate (log intensity, higher = more binding, comparable within an allelic series)"
same,binding signal,[16],"7.91 upbm affinity estimate (log intensity, higher = more binding, comparable within an allelic series)"
CTCATTAA,binding signal,[1],"11.5 upbm affinity estimate (log intensity, higher = more binding, comparable within an allelic series)"
same,binding signal,[2],"13.6 upbm affinity estimate (log intensity, higher = more binding, comparable within an allelic series)"
same,binding signal,[3],"12.6 upbm affinity estimate (log intensity, higher = more binding, comparable within an allelic series)"
same,binding signal,[8],"11.5 upbm affinity estimate (log intensity, higher = more binding, comparable within an allelic series)"
same,binding signal,[12],"8.32 upbm affinity estimate (log intensity, higher = more binding, comparable within an allelic series)"
same,binding signal,[9],"11.2 upbm affinity estimate (log intensity, higher = more binding, comparable within an allelic series)"
same,binding signal,[13],"12.3 upbm affinity estimate (log intensity, higher = more binding, comparable within an allelic series)"
same,binding signal,[14],"10.1 upbm affinity estimate (log intensity, higher = more binding, comparable within an allelic series)"
same,binding signal,[15],"9.58 upbm affinity estimate (log intensity, higher = more binding, comparable within an allelic series)"
same,binding signal,[10],"12 upbm affinity estimate (log intensity, higher = more binding, comparable within an allelic series)"
same,binding signal,[16],"8.41 upbm affinity estimate (log intensity, higher = more binding, comparable within an allelic series)"
GACTCGGC,binding signal,[1],"7.16 upbm affinity estimate (log intensity, higher = more binding, comparable within an allelic series)"
CAGGGGGC,binding signal,[1],"7.1 upbm affinity estimate (log intensity, higher = more binding, comparable within an allelic series)"
GACGCCGC,binding signal,[4],"9.29 upbm affinity estimate (log intensity, higher = more binding, comparable within an allelic series)"
same,binding signal,[5],"9.2 upbm affinity estimate (log intensity, higher = more binding, comparable within an allelic series)"
same,binding signal,[6],"9.15 upbm affinity estimate (log intensity, higher = more binding, comparable within an allelic series)"
same,binding signal,[7],"9.18 upbm affinity estimate (log intensity, higher = more binding, comparable within an allelic series)"
CAGGACCC,binding signal,[2],"7.85 upbm affinity estimate (log intensity, higher = more binding, comparable within an allelic series)"
same,binding signal,[3],"8.07 upbm affinity estimate (log intensity, higher = more binding, comparable within an allelic series)"
CGGGAGAG,binding signal,[1],"6.89 upbm affinity estimate (log intensity, higher = more binding, comparable within an allelic series)"
same,binding signal,[8],"6.33 upbm affinity estimate (log intensity, higher = more binding, comparable within an allelic series)"
same,binding signal,[9],"6.21 upbm affinity estimate (log intensity, higher = more binding, comparable within an allelic series)"
same,binding signal,[10],"6.23 upbm affinity estimate (log intensity, higher = more binding, comparable within an allelic series)"
CGAGGGTC,binding signal,[4],"9.09 upbm affinity estimate (log intensity, higher = more binding, comparable within an allelic series)"
same,binding signal,[12],"7.7 upbm affinity estimate (log intensity, higher = more binding, comparable within an allelic series)"
same,binding signal,[5],"9.19 upbm affinity estimate (log intensity, higher = more binding, comparable within an allelic series)"
same,binding signal,[6],"9.25 upbm affinity estimate (log intensity, higher = more binding, comparable within an allelic series)"
same,binding signal,[13],"7.59 upbm affinity estimate (log intensity, higher = more binding, comparable within an allelic series)"
same,binding signal,[14],"7.67 upbm affinity estimate (log intensity, higher = more binding, comparable within an allelic series)"
same,binding signal,[15],"7.68 upbm affinity estimate (log intensity, higher = more binding, comparable within an allelic series)"
same,binding signal,[7],"9.33 upbm affinity estimate (log intensity, higher = more binding, comparable within an allelic series)"
same,binding signal,[16],"7.71 upbm affinity estimate (log intensity, higher = more binding, comparable within an allelic series)"
AACAATAC,binding signal,[17],"10.9 upbm affinity estimate (log intensity, higher = more binding, comparable within an allelic series)"
CATTAATG,binding signal,[4],"12.2 upbm affinity estimate (log intensity, higher = more binding, comparable within an allelic series)"
same,binding signal,[5],"11.9 upbm affinity estimate (log intensity, higher = more binding, comparable within an allelic series)"
same,binding signal,[6],"10.5 upbm affinity estimate (log intensity, higher = more binding, comparable within an allelic series)"
same,binding signal,[7],"10.9 upbm affinity estimate (log intensity, higher = more binding, comparable within an allelic series)"
TATCAATA,binding signal,[17],"11.7 upbm affinity estimate (log intensity, higher = more binding, comparable within an allelic series)"
GCCGCCGC,binding signal,[18],"9.4 upbm affinity estimate (log intensity, higher = more binding, comparable within an allelic series)"
same,binding signal,[19],"9.37 upbm affinity estimate (log intensity, higher = more binding, comparable within an allelic series)"
same,binding signal,[20],"9.42 upbm affinity estimate (log intensity, higher = more binding, comparable within an allelic series)"
GACCAGGC,binding signal,[4],"9.45 upbm affinity estimate (log intensity, higher = more binding, comparable within an allelic series)"
same,binding signal,[5],"9.45 upbm affinity estimate (log intensity, higher = more binding, comparable within an allelic series)"
same,binding signal,[6],"9.26 upbm affinity estimate (log intensity, higher = more binding, comparable within an allelic series)"
same,binding signal,[7],"9.37 upbm affinity estimate (log intensity, higher = more binding, comparable within an allelic series)"
GCGCAGCC,binding signal,[8],"6.42 upbm affinity estimate (log intensity, higher = more binding, comparable within an allelic series)"
same,binding signal,[9],"6.45 upbm affinity estimate (log intensity, higher = more binding, comparable within an allelic series)"
same,binding signal,[10],"6.41 upbm affinity estimate (log intensity, higher = more binding, comparable within an allelic series)"
AGTCATTA,binding signal,[11],"10.4 upbm affinity estimate (log intensity, higher = more binding, comparable within an allelic series)"
same,binding signal,[17],"12.7 upbm affinity estimate (log intensity, higher = more binding, comparable within an allelic series)"
